14 compounds from PubChem BioAssay (NCI) can be followed below.

Test systems include SR leukemia; RPMI-8226 leukemia; OVCAR-8 ovarian; OVCAR-5 ovarian; OVCAR-4 ovarian; SK-OV-3 ovarian; IGROV1 ovarian; OVCAR-3 ovarian; NCI/ADR-RES ovarian.
Common to all, as to assay: NCI-60 one-dose screen, 48 h (100 = growth as untreated, 0 = no growth, -100 = all killed)
Common to all, as to details: 10 µM unless noted

This is part of a sample that, as a whole, favours compounds with a hit. Of some 83,000 tested, about 20% had one in any assay.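 Step 1: grow cells in 96-well plates. Step 2: add test compound at a single concentration. Step 3: incubate 48 h. Step 4: record percent growth.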 A number with no mark means an inactive call. Calls of active or inactive are those of the source. How the source made its calls: active means growth percent below 10; inactive means the rest.

As to `Cc1ccc(NC(=O)c2ccc(CN3CC[C@H](N(C)C)C3)c(C(F)(F)F)c2)cc1Nc1nccc(-c2cncnc2)n1`, the growth with SR leukemia is -7.54% (active); with RPMI-8226 leukemia, -9.27% (active); with OVCAR-8 ovarian, 3.4% (active); in the assay on OVCAR-5 ovarian, 15.3%; with OVCAR-4 ovarian, -4.76% (active); in the assay on SK-OV-3 ovarian, 38.6%. Further, the growth was 0.261% (active) in the assay on IGROV1 ovarian, -6.36% (active) with OVCAR-3 ovarian and 24.9% in the assay with NCI/ADR-RES ovarian.
For the compound `Cc1cn(-c2cc(NC(=O)c3ccc(C)c(Nc4nccc(-c5cccnc5)n4)c3)cc(C(F)(F)F)c2)cn1`, the growth was 8.24% (active) in the assay with SR leukemia; 37.9% in the assay on RPMI-8226 leukemia; 42.6% in the assay on OVCAR-8 ovarian; 57% with OVCAR-5 ovarian; 51.8% in the assay with OVCAR-4 ovarian; 119% with SK-OV-3 ovarian. Also, the growth is -44.4% (active) in the assay with IGROV1 ovarian, 92.6% in the assay with OVCAR-3 ovarian and 31.6% with NCI/ADR-RES ovarian.
With `CN1CCN(CCOc2cc(OC3CCOCC3)c3c(Nc4c(Cl)ccc5c4OCO5)ncnc3c2)CC1`, the growth with SR leukemia was 38.7%; in the assay on RPMI-8226 leukemia, 95.1%; in the assay with OVCAR-8 ovarian, 55.6%; in the assay on OVCAR-5 ovarian, 29.1%; with OVCAR-4 ovarian it was 95.8%; in the assay on SK-OV-3 ovarian, -14.6% (active). In addition, the growth was -15.6% (active) in the assay on IGROV1 ovarian, 59.3% in the assay on OVCAR-3 ovarian and 60.7% with NCI/ADR-RES ovarian.
For `CC/C(=C(/c1ccc(Cl)cc1)c1ccc(OCCN2CCCCC2)cc1)c1ccc(Cl)cc1`, the growth in the assay with SR leukemia was 5.18% (active); in the assay with RPMI-8226 leukemia, 76.3%; in the assay with OVCAR-8 ovarian, 81.4%; with OVCAR-5 ovarian, 79.9%; in the assay with OVCAR-4 ovarian, 63.9%; in the assay on SK-OV-3 ovarian it was 83.7%. In addition, the figures for the growth in the assay with IGROV1 ovarian, in the assay on OVCAR-3 ovarian and in the assay on NCI/ADR-RES ovarian were 91.7%, 78.7% and 84.9%, respectively.
Take `CC1(COc2ccc3c(c2)ncn3-c2ccc3cccc(N4CCC(N)CC4)c3n2)COC1`: the growth in the assay with SR leukemia was -6.81% (active); with RPMI-8226 leukemia it was 0.988% (active); in the assay on OVCAR-8 ovarian, 3.53% (active); in the assay on OVCAR-5 ovarian, 10.3%; in the assay on OVCAR-4 ovarian it was 29.2%; in the assay with SK-OV-3 ovarian it was 54.2%. Further, the figures for the growth in the assay on IGROV1 ovarian, in the assay with OVCAR-3 ovarian and in the assay with NCI/ADR-RES ovarian were 22.7%, 37.2% and 51.5%, respectively.
As for `O=c1sn(-c2cccc3ccccc23)c(=O)n1Cc1ccccc1`, the growth with SR leukemia was 38.7%; in the assay on RPMI-8226 leukemia, 76.8%; in the assay on OVCAR-8 ovarian it was 94.4%; with OVCAR-5 ovarian, 112%; in the assay on OVCAR-4 ovarian, 107%; with SK-OV-3 ovarian, 83%. Besides, the growth was 98.2% in the assay on IGROV1 ovarian, 99.4% in the assay with OVCAR-3 ovarian and 107% in the assay with NCI/ADR-RES ovarian.
Take `CCN(CC)CCN1C(=O)c2cccc3c(-c4ccc5c(c4)ncn5C4CCCCC4)ccc(c23)C1=O`: the growth in the assay on SR leukemia was -14% (active); with RPMI-8226 leukemia it was -33% (active); in the assay on OVCAR-8 ovarian it was 25.9%; with OVCAR-5 ovarian, 36.4%; in the assay with OVCAR-4 ovarian, 32.9%; with SK-OV-3 ovarian, 21.2%. Besides, the growth was 28.4% in the assay on IGROV1 ovarian, 44.8% in the assay on OVCAR-3 ovarian and 21.8% with NCI/ADR-RES ovarian.
For the compound `O=C(Nc1cnn2ccc(N3CCC[C@@H]3c3cc(F)ccc3F)nc12)N1CC[C@H](O)C1`, the growth is 72.1% in the assay with SR leukemia; 91.1% with RPMI-8226 leukemia; 80.4% in the assay on OVCAR-8 ovarian; 114% in the assay with OVCAR-5 ovarian; 117% in the assay on OVCAR-4 ovarian; 79.6% in the assay on SK-OV-3 ovarian. For the same compound, the growth is 105% in the assay on IGROV1 ovarian, 99.9% with OVCAR-3 ovarian and 97% in the assay with NCI/ADR-RES ovarian.
Turning to `C/C(=C(/c1ccc(Cl)cc1)c1ccc(OCCN2CCCCC2)cc1)c1ccccc1`, the growth in the assay with SR leukemia was 11.2%; in the assay with RPMI-8226 leukemia, 69.6%; in the assay on OVCAR-8 ovarian, 78.8%; in the assay with OVCAR-5 ovarian, 81.6%; in the assay with OVCAR-4 ovarian it was 77.1%; in the assay with SK-OV-3 ovarian it was 86%. Besides, the growth in the assay on IGROV1 ovarian is 68.5%; in the assay on OVCAR-3 ovarian, 98.6%; with NCI/ADR-RES ovarian, 89.8%.
On to `Cc1cccc(C)c1N1C(c2ccccc2)=NNC12C=CC(=O)c1c(O)cccc12` (stereo unspecified), for which the growth with SR leukemia is 56.9%; with RPMI-8226 leukemia, 75.6%; with OVCAR-8 ovarian, 69.6%; with OVCAR-5 ovarian, 90.8%; in the assay on OVCAR-4 ovarian, 70.5%; in the assay with SK-OV-3 ovarian, 86%. The growth in the assay with IGROV1 ovarian was 83.3%; in the assay on OVCAR-3 ovarian, 51.7%; with NCI/ADR-RES ovarian it was 70.3%.
Take `Cn1ncc(Cl)c1-c1cc(C(=O)N[C@H](CN)Cc2ccc(F)c(F)c2)oc1Cl`: the growth in the assay with SR leukemia is -10.6% (active); with RPMI-8226 leukemia, -5.77% (active); in the assay on OVCAR-8 ovarian it was -38.4% (active); in the assay on OVCAR-5 ovarian it was 5.81% (active); with OVCAR-4 ovarian it was 24.8%; with SK-OV-3 ovarian, -41.6% (active). Further, the growth is -23.8% (active) in the assay on IGROV1 ovarian, 18.2% with OVCAR-3 ovarian and 8.92% (active) in the assay on NCI/ADR-RES ovarian.
Consider `Cn1cnc2c(F)c(Nc3ccc(Br)cc3Cl)c(C(=O)NOCCO)cc21`, for which the growth in the assay on SR leukemia was 75%; in the assay on RPMI-8226 leukemia, 69.9%; with OVCAR-8 ovarian, 66.4%; with OVCAR-5 ovarian it was 7.92% (active); in the assay on OVCAR-4 ovarian it was 65.5%; in the assay with SK-OV-3 ovarian, 51.5%. Also, the growth in the assay with IGROV1 ovarian was 25.3%; with OVCAR-3 ovarian, 106%; in the assay with NCI/ADR-RES ovarian it was 68.6%.
For `O=C(c1c(F)ccc(NS(=O)(=O)N2CC[C@@H](F)C2)c1F)c1c[nH]c2ncc(-c3cnc(C4CC4)nc3)cc12`, the growth in the assay with SR leukemia was 21.6%; in the assay on RPMI-8226 leukemia, 36.3%; with OVCAR-8 ovarian, 31.7%; with OVCAR-5 ovarian, 58.3%; in the assay with OVCAR-4 ovarian it was 64.2%; in the assay on SK-OV-3 ovarian it was 3.3% (active). Also, the growth in the assay on IGROV1 ovarian is 17%; in the assay with OVCAR-3 ovarian, 69.4%; in the assay with NCI/ADR-RES ovarian it was 102%.
Take `O=C1NC(=O)/C(=C/c2ccc3nccc(-c4ccncc4)c3c2)S1`: the growth in the assay with SR leukemia was -26.5% (active); in the assay on RPMI-8226 leukemia, -16.5% (active); with OVCAR-8 ovarian it was -18.8% (active); with OVCAR-5 ovarian it was -30.1% (active); with OVCAR-4 ovarian, -22.7% (active); in the assay on SK-OV-3 ovarian it was -60.3% (active). In addition, the growth in the assay with IGROV1 ovarian is -60.1% (active); in the assay with OVCAR-3 ovarian it was -30.4% (active); in the assay on NCI/ADR-RES ovarian, -14.6% (active).
